Data published in PubChem BioAssay (NCI).
The panel holds about 83,000 compounds, 20% with a hit somewhere; the sample as a whole holds those more often.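 Cell lines were cultured in 96-well plates, exposed to a single compound concentration, and assessed for percent growth 48 hours later.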 Values without a mark were called inactive. Active and inactive are the calls of the source. How the source made its calls: active means growth percent below 10; inactive means the rest.

What was measured:
Assay in all cases: NCI-60 one-dose screen, 48 h (100 = growth as untreated, 0 = no growth, -100 = all killed)
Conditions in all cases: 10 µM unless noted
[1] = tested on: DU-145 prostate
[2] = tested on: K-562 leukemia
[3] = tested on: MALME-3M melanoma
[4] = tested on: MDA-MB-231 breast
[5] = tested on: RXF 393 renal
[6] = tested on: SF-268 CNS
[7] = tested on: SF-295 CNS
[8] = tested on: SF-539 CNS
[9] = tested on: UACC-257 melanoma
[10] = tested on: M14 melanoma
[11] = tested on: HCT-15 colon
[12] = tested on: HT29 colon
[13] = tested on: SNB-75 CNS
[14] = tested on: SNB-19 CNS
[15] = tested on: U251 CNS
[16] = tested on: PC-3 prostate
[17] = tested on: SK-MEL-5 melanoma
[18] = tested on: UACC-62 melanoma
[19] = tested on: LOX IMVI melanoma
[20] = tested on: SK-MEL-28 melanoma

SMILES | growth [1] | growth [2] | growth [3] | growth [4] | growth [5] | growth [6] | growth [7] | growth [8] | growth [9] | growth [10] | growth [11] | growth [12] | growth [13] | growth [14] | growth [15] | growth [16] | growth [17] | growth [18] | growth [19] | growth [20]
Cc1ccc(-n2nc3c(c(C#N)c2=O)CC(c2ccccc2Cl)C([N+](=O)[O-])=C3O)cc1 (stereo not given) | 107% | 81.7% | 101% | 82.4% | 101% | 90% | 101% | 99.8% | 102% | 99.6% | 61.3% | 118% | 75.1% | 97.1% | 90% | 66.6% | 75% | 84.3% | 81.4% | 106%
CSc1n(Cc2ccc3ccccc3c2)c(C)c[n+]1Cc1ccc2ccccc2c1 | -12.8% (active) | 8.26% (active) | -25.1% (active) | -30.8% (active) | -26.1% (active) | -11.7% (active) | -23.3% (active) | 8.44% (active) | -41.5% (active) | -14.3% (active) | 24.4% | -11.2% (active) | -32.4% (active) | 3.42% (active) | 2.53% (active) | 0.0083% (active) | -95.8% (active) | -56.2% (active) | -91.5% (active) | -9.19% (active)
O=C1/C(=C/c2ccc(Br)cc2)C=C(c2ccccc2)N1CCc1ccccc1 | 54.1% | 75.5% | 50.5% | 24.8% | 31.5% | 33.7% | -25.6% (active) | 36% | 43.7% | 49.9% | 69.7% | 32.5% | -34.3% (active) | 6.97% (active) | 6.97% (active) | 22.1% | 77.1% | 46.6% | 42.2% | 70.2%
C=CC(=O)Nc1cccc(Oc2nccc(Nc3nnc(C4CC4)s3)n2)c1 | 94.5% | 81.9% | 111% | 67.1% | 86.1% | 89.8% | 104% | 89.1% | 105% | 113% | 91.5% | 96.8% | 71.4% | 82.7% | 94.1% | 91.7% | 89.5% | 95.6% | 89.6% | 98.8%
COc1cccc(-c2nn(-c3ccccc3)cc2-c2ccnc(NCCNC(=O)c3ccccc3)c2)c1 | 74.5% | 38.2% | 95.7% | 55.3% | 79.9% | 78.3% | 62.1% | 96.9% | 49.7% | 55.3% | 50.5% | 15.9% | 71.1% | 72.3% | 47.9% | 37.7% | 34.5% | 57.2% | 68.7% | 88.3%
C=CCNc1nc(NN2C(=O)c3cccc4cccc(c34)C2=O)nc(-n2cnc3ccccc32)n1 | 97.9% | 9.94% (active) | 93.5% | 68.3% | 50.3% | 65% | 76.5% | 50.4% | 102% | 97.9% | 66.7% | 88.9% | 39.2% | 83.7% | 63.3% | 67.1% | 64.9% | 77.2% | 77.8% | 103%
COCCN(C(=O)c1ccc(F)cc1F)c1c(N)n(Cc2ccccc2)c(=O)[nH]c1=O | 120% | 96.6% | 120% | 106% | 101% | 111% | 108% | 108% | 106% | 112% | 98.8% | 104% | 105% | 106% | 100% | 97.4% | 108% | 94.3% | 99.3% | 114%
COc1ccc(C(=O)Nn2c(NCC(=O)N3c4ccccc4Sc4ccccc43)nnc2-c2ccc(O)cc2)cc1 | 116% | 114% | 98.1% | 101% | 117% | 111% | 107% | 117% | 94.9% | 91.7% | 96.9% | 98.2% | 115% | 111% | 97% | 97.6% | 104% | 104% | 98.4% | 119%
O=C(Nc1ccccc1-c1nc2ccccc2c(=O)[nH]1)c1cc2ccccc2[nH]1 | 102% | 94.1% | 107% | 79.7% | 98.4% | 91.9% | 91.3% | 89.5% | 83.4% | 91.7% | 98.6% | 91.6% | 63% | 93.4% | 92.3% | 78.3% | 81.2% | 84.9% | 88% | 99.9%
O=C(NCCCNc1cc(-c2cn(-c3ccccc3)nc2-c2cccc(O)c2)ccn1)c1ccc(F)cc1 | 48.4% | 0.281% (active) | -12.1% (active) | -13.6% (active) | 15.9% | 31.3% | -4.5% (active) | 13.9% | -51.7% (active) | -41.8% (active) | -4.32% (active) | 0.339% (active) | 10.9% | 54.2% | 15.6% | 12.6% | -24.8% (active) | -1.62% (active) | 21.5% | -34.8% (active)
N#CC1=C(NC=O)Oc2c(ccc3ccccc23)C1c1ccccc1 (stereo not given) | 41.3% | 15.1% | 66.8% | 31.9% | 25.5% | 41.3% | 29.3% | 8.89% (active) | 41.5% | 10.2% | 30.3% | 94% | 2.51% (active) | 30.8% | 21.6% | 18.3% | -33.1% (active) | 30.9% | 34.1% | 60.2%
O=c1cc(-c2ccc(Cl)cc2)[nH]c2ccccc12 | 97.4% | 33% | 84.7% | 81.6% | 76.4% | 86.1% | 84.1% | 94.5% | 73.3% | 71.8% | 59.1% | 86.3% | 85.3% | 91.5% | 80% | 75.7% | 59.1% | 67.8% | 71.4% | 78.1%
Oc1ccc(CN2CCC(N3CCOCC3)CC2)c2cccnc12 | 29.3% | 12.9% | -0.979% (active) | 31% | 13.1% | 32.3% | 5.68% (active) | 13.6% | 7.47% (active) | 24.2% | 17.7% | 103% | 32% | 17.6% | 16.9% | 15.3% | -45.8% (active) | 12.9% | 15.2% | 39.5%
Cc1cccc(Cc2cnc(NC(=O)/C=C/c3ccco3)s2)c1 | 15.9% | 8.09% (active) | 54.8% | 56.5% | -0.566% (active) | 49.4% | 6.75% (active) | -19.9% (active) | 41.3% | 10.3% | 12.8% | 6.71% (active) | 16.8% | 52.2% | 20.6% | 27.2% | 11.2% | 28.1% | 18.8% | 62.2%
CCN(CC)CCCC(C)Nc1c2ccc(Cl)cc2nc2ccc(O)cc12 (stereo not given) | 41.3% | -3.7% (active) | 51.2% | 47.4% | -19.9% (active) | 58.5% | 61% | 15.6% | -58.4% (active) | 14.2% | 42.3% | 48.2% | 35.3% | 44.8% | 32.5% | 48.7% | 34.7% | 82.3% | 0.124% (active) | 57.5%
